# Source: PubChem BioAssay (National Center for Advancing Translational Sciences (NCATS))
# A selection: hits, their analogues and other compounds. The true share with any hit is near 11%.
# PNC inhibitor: blocks assembly of the perinucleolar compartment. PC3M PTB-GFP, PNC prevalence imaging, 16 h; active compounds read low. activity change (PNC), negative = inhibition, % at 10 µM. 140,000 compounds, 3.1% hits. AID 2417;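 active = readout at or below -70, meaning at least 70% loss of cells showing the perinucleolar compartment, a nuclear body marking cancer cells; inconclusive = readout between -30 and a set limit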;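 note: plate controls were DMSO wells for no effect and camptothecin positive control wells for full effect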
#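 PC3M cells stably expressing PTB-GFP, 750–1000 cells/well, treated 16 h at 37 °C with compound (23 nl of library stock), in duplicate. After paraformaldehyde fixation and Hoechst stain, imaged at 20x; PNC prevalence scored by image analysis.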
# KDM4E inh: inhibitors of human JMJD2E histone demethylase; B2RXH2; JMJD2E catalytic domain, FDH-coupled NADH fluorescence (FDH is formaldehyde dehydrogenase); Potency, µM (doses to about 57.1 µM), for inactives: top-dose activity change, negative = inhibition, actives largely listed as inhibitors; 230,000 compounds, 1.6% hits; AID 2147;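 note: potency is the fitted concentration of half-maximal effect; 0% = wells with enzyme and -100% = buffer wells without enzyme; nearly all actives have a fitted effect of over 50% in size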
# Target sequence (B2RXH2 1-337 limits assumed): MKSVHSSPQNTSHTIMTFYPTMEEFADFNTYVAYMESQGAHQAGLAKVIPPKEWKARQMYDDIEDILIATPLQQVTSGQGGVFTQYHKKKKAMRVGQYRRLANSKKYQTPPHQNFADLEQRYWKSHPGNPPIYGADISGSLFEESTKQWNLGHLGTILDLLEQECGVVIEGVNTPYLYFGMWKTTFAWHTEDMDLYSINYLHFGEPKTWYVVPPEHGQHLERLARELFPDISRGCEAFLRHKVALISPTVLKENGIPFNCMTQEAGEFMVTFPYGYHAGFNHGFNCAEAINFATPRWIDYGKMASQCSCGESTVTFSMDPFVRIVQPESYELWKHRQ
# HPGD inh: HPGD (human) dehydrogenase inhibition. P15428. purified HPGD, NADH fluorescence kinetic, PGE2 substrate. Potency, µM, for the others: at the top dose activity change, negative = inhibition, most hits filed as inhibitors. 150,000 compounds, 4.3% hits; note: potency is the fitted concentration of half-maximal effect
#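 20 nM HPGD preincubated 15 min at room temperature with compound in 50 mM Tris-HCl pH 8, 0.01% Tween 20. Started with 1 mM NAD+ and 30 uM prostaglandin E2; NADH fluorescence (360/450 nm) read 5 times over 30-s intervals, last minus first.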
# ALDH1A1 block: inhibitors of human aldehyde dehydrogenase 1A1. AID 1030. 220,000 compounds, 7.3% hits. Purified ALDH1A1, NADH fluorescence, propionaldehyde substrate. P00352. Potency, µM (doses to about 75.3 µM), inactives show top-dose activity, negative = inhibition, hits mostly inhibitors;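 note: potency is the fitted concentration of half-maximal effect; plate controls were no enzyme wells and a reference inhibitor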
# An asterisk follows results filed as active; ? = inconclusive; . = no result shown; [ ] = remark or other dose. Unless noted, calls come from the whole dose curve; as a rule, active = well fitted inhibition curve with a large enough effect (not every such curve was filed as active); inconclusive = small, poorly fitted or top-dose-only effect, or another doubt; inactive = no such curve, though single readings can be large or run the other way. Unless noted, % is set by controls: 0 for no effect and ±100 for the full control effect.
SMILES,PNC inhibitor,KDM4E inh,HPGD inh,ALDH1A1 block
Fc1ccc2c(c1)/C(=N/Nc1ccccn1)CCS2,.,-8%,.,?
CCOc1cc(C)c(C(C)C)cc1S(=O)(=O)N1CCN(C)CC1,7,4%,-15%,5µM*
CCCCn1c(SCC(=O)c2ccc(OCC)cc2)nc2cc(S(N)(=O)=O)ccc21,38,2%,-9%,35µM*
O=C(CSC(=S)N1CCCCC1)c1ccccc1,.,0%,.,32µM*
O=C(Nc1cccnc1)/C(N=Nc1cccnc1)=C(\O)c1ccccc1,-29,1%,-26%,1.4µM*
COc1ccc(C(C)=O)cc1CSc1nnc(C)s1,-3,6%,18µM*,?
COC(=O)c1ccccc1NC(=O)C1CC(=O)N(c2ccc(C)c(C)c2)C1 (stereo not given),?,2%,-11%,18µM*
Cc1cc(C)nc(SCc2ccc(C(=O)N/N=C3\CCCC(=O)C3)cc2)n1,.,?,.,8.9µM*
Cc1ccc(S(=O)(=O)N2CCN(C(=O)N(C)C)CC2)cc1C,18,8%,5%,?
COCCCNC(=S)NNC(=S)Nc1cccc(Cl)c1,.,-9%,.,4.5µM*
OCCC1CN(Cc2ccc3nonc3c2)CCN1Cc1ccsc1 (stereo not given),.,5%,.,19µM*
CC(=O)Nc1ccc(S(=O)(=O)NCC2CCC(C(=O)NCc3ccccc3)CC2)cc1 (stereo not given),.,14%,.,-7%
CC1(C)CC1C(=O)Nc1ccc([N+](=O)[O-])cc1Br (stereo not given),-24,-4%,.,-6%
CC1C/C(=C/c2cccn2C)C(=O)/C(=C/c2cccn2C)C1 (stereo not given),-8,?,-23%,3.5µM*
COC(=O)c1ccc(C(NC(=O)OCc2ccccc2)/C(C)=C/[C@@H](C)C(=O)N2CCN(C)CC2)cc1 (stereo not given in full),.,-4%,-10%,?
Cn1c(N)c(N2CCCCC2)c(=O)n(CC(=O)Nc2ccc(Cl)c(Cl)c2)c1=O,-16,2%,-2%,4%
COc1ccc(C(=O)NNC(=O)Cc2ccc(-c3ccccc3)cc2)cc1OC,14,0%,-19%,14%
Cc1nn(C(=O)c2nn(C)cc2[N+](=O)[O-])c(C)c1Br,.,2%,.,6%
Cc1nnc(SCC(=O)NC23CC4CC(CC(C4)C2)C3)s1,.,-2%,.,?
OCCN1CCN(Cc2cc(Cl)c3cccnc3c2O)CC1,51,22µM*,-1%,?
COc1ccccc1C(c1nnnn1CC1CCCO1)N1CCC(C(N)=O)CC1 (stereo not given),-100*,-8%,-18%,3%
CCC(NC(=O)c1ccc([N+](=O)[O-])cc1[N+](=O)[O-])c1ccccc1 (stereo not given),13,-2%,-3%,4%
CCCCCCCC(=O)NNC(=O)c1ccc([N+](=O)[O-])cc1,51,6%,-2%,?
Fc1cccc(CN2CCN(C(=S)NCCc3ccccc3)CC2)c1,.,4%,.,?
C/C(=N\NC(=S)NC1CCCCC1)c1ccc(C#N)cc1,25,4%,-2%,6%
SMILES,PNC inhibitor,KDM4E inh,HPGD inh,ALDH1A1 block
O=C(COC(=O)CNS(=O)(=O)c1ccc2ccccc2c1)Nc1ccccc1Sc1ccccc1,50,-11%,-8%,18µM*
COC(=O)c1ccccc1S(=O)(=O)N1CCc2nc(COc3ccccc3)c3c(c2C1)CO[C@@H](C)C3,.,2%[11.4 µM],-1%,-7%[13.5 µM]
N#Cc1cnn(-c2nc3sc4c(c3c(=O)[nH]2)CCCC4)c1N,17,12%,?,2%
Cc1cc(C)nc(SCc2ccc(C(=O)NN=C3CCCC3)cc2)n1,.,23%,.,2.8µM*
O=C(O)CSc1cc(C(=O)c2cc(F)ccc2O)cn2c(=O)c3c(-c4ccccc4)csc3nc12,.,5%,.,7.9µM*
CCCCCOP(=O)(c1ccccc1)c1ccccc1,-108*,0%,-4%,13%
CCOC(=O)C1CCCN(c2c(N3CCc4ccccc4C3)c(=O)c2=O)C1 (stereo not given),-24,-5%,28µM*,?
N[C@@H](CCCCO)C(=O)O,.,.,-11%,-10%[13.5 µM]
CCOc1ccc2ccccc2c1CNc1nnnn1CC,.,-7%,.,3%
CSC1=NSC2=NC(=O)/C(=C\c3coc4ccccc4c3=O)C(=N)N12,?,?,32µM*,?
O=C(c1ccc(Br)s1)N1CCN(C/C=C/c2ccccc2)CC1,-3,4%,-24%,18µM*
Clc1ccc2[nH]c3c(NCCCN4CCOCC4)ncnc3c2c1,-24,?,?,?
COC(=O)c1c(C)oc2c1cc(NS(=O)(=O)c1cccs1)c1ccccc12,21,-4%,-2%,7.9µM*
